Results taken from article PMC7826789 (International Journal of Molecular Sciences, 2021).

How the values were obtained:
Conditions in all cases: Compound Concentration (nM):1000
EGFR(G719S) = system: EGFR(G719S)
[1] = system: EGFR(L747-E749del, A750P)
[2] = system: EGFR(L747-S752del, P753S)
EGFR(L747-T751del,Sins) = system: EGFR(L747-T751del,Sins)
EGFR(L858R) = system: EGFR(L858R)
EGFR(L858R,T790M) = system: EGFR(L858R,T790M)
EGFR(L861Q) = system: EGFR(L861Q)
EGFR(S752-I759del) = system: EGFR(S752-I759del)
EGFR(T790M) = system: EGFR(T790M)
EGFR = system: EGFR
EIF2AK1 = system: EIF2AK1
EPHA1 = system: EPHA1
EPHA2 = system: EPHA2
EPHA3 = system: EPHA3
EPHA4 = system: EPHA4
EPHA5 = system: EPHA5
EPHA6 = system: EPHA6
EPHA7 = system: EPHA7
EPHA8 = system: EPHA8
EPHB1 = system: EPHB1
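Also: KINOMEscan scanMAX binding as percent activity remaining versus control; lower means stronger binding.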

Structure (SMILES)	Percent Control (EGFR(G719S)) [%]	Percent Control [1] [%]	Percent Control [2] [%]	Percent Control (EGFR(L747-T751del,Sins)) [%]	Percent Control (EGFR(L858R)) [%]	Percent Control (EGFR(L858R,T790M)) [%]	Percent Control (EGFR(L861Q)) [%]	Percent Control (EGFR(S752-I759del)) [%]	Percent Control (EGFR(T790M)) [%]	Percent Control (EGFR) [%]	Percent Control (EIF2AK1) [%]	Percent Control (EPHA1) [%]	Percent Control (EPHA2) [%]	Percent Control (EPHA3) [%]	Percent Control (EPHA4) [%]	Percent Control (EPHA5) [%]	Percent Control (EPHA6) [%]	Percent Control (EPHA7) [%]	Percent Control (EPHA8) [%]	Percent Control (EPHB1) [%]
O=C(Nc1n[nH]c2nc(-c3ccc(O)cc3)c(Br)cc12)C1CC1 [SB-725317]	100	76	99	100	96	100	100	82	96	100	14	82	100	85	86	100	100	100	100	100
CC1=C(C(=O)Nc2ccc3[nH]ncc3c2)C(c2ccc3ccccc3c2)CC(=O)N1 (stereo not drawn) [GSK270822A]	100	100	100	100	100	55	83	100	56	100	87	93	88	85	82	100	90	98	99	99
Cl.O=C(Nc1ccc(Oc2ccc3[nH]c(NC(=O)c4ccccc4)nc3c2)cc1)Nc1cc(C(F)(F)F)ccc1F [GW709042A]	57	100	91	82	100	93	60	87	82	100	100	75	69	100	62	90	34	54	16	82
NS(=O)(=O)c1ccc(Nc2ncc(-c3ccccc3)o2)cc1 [GW572399X]	100	68	100	100	88	96	100	100	92	88	100	100	100	100	97	100	100	84	81	91
Cl.c1ccc(Cc2nc3ccc(Nc4ncnc5ccccc45)cc3[nH]2)cc1 [GR269666A]	0.6	41	70	37	36	100	9.8	71	100	5	100	100	100	100	100	100	100	100	100	100
COc1cccc(-c2c[nH]c3c(N/N=C/c4ccncc4)ncnc23)c1 [GW814408X]	32	18	16	35	23	30	41	41	53	30	100	100	96	93	100	100	100	91	79	81
CCS(=O)(=O)c1ccc(OC)c(Nc2ncc(-c3cccc(F)c3)o2)c1 [GW621970X]	92	72	75	84	92	100	79	73	100	85	100	65	100	68	96	100	100	100	100	100
CCn1c(-c2nonc2N)nc2c(C#CC(C)(C)O)nc(OCCNC)cc21.Cl [GSK949675]	100	92	100	100	100	100	100	100	85	96	100	100	100	100	100	98	100	100	100	100
COc1ccc(COc2ccc(Cc3cnc(N)nc3N)cc2OC)cc1 [GW632580X]	61	100	75	99	86	98	61	85	69	92	100	97	100	100	99	93	98	100	90	90
CN(C)CCNC(=O)Nc1ccc(N(C)c2ccnc(Nc3ccc(CS(C)(=O)=O)cc3)n2)cc1.Cl [GW830900A]	97	73	79	100	83	60	100	100	64	95	88	76	89	85	100	90	100	81	78	78
NS(=O)(=O)c1ccc(N/N=C2\C(=O)Nc3ccc(Cl)cc32)cc1 [GW280670X]	100	100	100	100	100	100	87	87	100	100	100	100	100	100	96	100	100	100	100	100
COc1ccc2c(-c3ccnc(Nc4cccc(OC(F)(F)F)c4)n3)cnn2n1 [GW810372X]	73	100	98	100	100	100	75	100	82	100	100	64	91	100	86	100	100	100	100	100
NS(=O)(=O)c1ccc(N/N=C2\C(=O)Nc3ccc(C(=O)NCc4ccncc4)cc32)cc1 [GW300657X]	97	100	90	81	94	100	91	98	100	93	100	100	89	100	88	94	100	100	99	100
Cl.O=S1CCN(Cc2ccc(-c3ccc4ncnc(Nc5ccc(OCc6ccccc6)c(F)c5)c4c3)o2)CC1 [GW576924A]	2.2	1.3	5.9	42	0.3	100	0	1.4	46	0.5	100	100	100	100	95	100	100	100	95	100
O=C1Nc2ccc(C(=O)c3ccco3)cc2C1=Cc1cc(Cl)c(O)c(Cl)c1 [GW406108X]	58	100	94	91	100	92	57	81	77	100	100	100	75	100	89	100	100	100	100	100
CN(C)c1cc2c(Nc3ccc4c(cnn4Cc4ccccc4)c3)ncnc2cn1 [GW282974X]											100	89	100	98	95	33	87	95	90	90
COc1ccccc1-c1cc(/C=C2\C(=O)Nc3ncc(Br)cc32)cc(Br)c1O [GW442130X]	100	100	88	100	100	85	100	100	72	100	100	100	100	98	100	100	100	100	100	100
COc1cc2ncnc(Nc3ccc4c(cnn4Cc4ccccc4)c3)c2cc1OC.Cl [GW282449A]	1.4	11	3.4	5.2	0.9	78	0	78	7.2	4.4	100	100	100	100	100	100	100	100	100	100
COc1ccc2[nH]c3c4[nH]c5ccc(OC)cc5c4c4c(c3c2c1)C(=O)NC4=O [GW296115X]	57	24	49	44	50	35	71	68	45	51	86	93	85	86	86	85	88	86	87	77
COc1cc(C=NNc2ncnc3c2cnn3-c2ccccc2)ccc1O [GW513184X]	44	46	33	64	96	76	62	64	82	100	100	100	100	100	100	83	100	90	94	99
